# Assay outcomes as filed in PubChem.
# Sampled rows, rich in hits. Any-hit rate of the full collection: about 2.5%.
# ULK1 inh = ULK1 kinase inhibitors, primary screen, biochemical, AlphaScreen; AlphaScreen Atg13 phosphorylation by ULK1, luminescence; inhibition, % at 5.96 µM; hit rate 1.9% among 30,000; in the data active = inhibition above about 43%;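 also: 0% = median of compound wells and 100% = no enzyme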
# ASK1 primary = ASK1 kinase inhibitors, primary screen, biochemical, AlphaScreen. AlphaScreen MKK6 phosphorylation by ASK1, luminescence. AID 1159602, 2016. Mitogen-activated protein kinase kinase kinase 5 (Homo sapiens), Q99683. inhibition, % at 7.44 µM. hit rate 0.99% among 22,000; in the data active = inhibition above about 35%;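 also: 0% = median of compound wells and 100% = no enzyme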
# Numbers without * were called inactive; x = not tested or not shown.
SMILES,ULK1 inh,ASK1 primary
CCN1CCN(c2nc(C)cc(=O)[nH]2)CC1,-11.0,x
CC[n+]1c(-c2ccccc2)c2cc(N)ccc2c2ccc(N)cc21,62.4*,x
C[C@H](N)[C@H](O)c1ccc(O)c(O)c1,71.5*,x
Clc1ccc2c(c1)C(c1ccccc1)=NCc1nncn1-2,9.6,x
c1cc2cc(N3CCNCC3)ccc2cn1,1.3,6.7
CN(C)C1C(=O)C(C(N)=O)=C(O)C2(O)C(=O)C3=C(O)c4c(O)cccc4C(C)(O)C3CC12 (stereo not given),71.6*,x
CCN(CC)C(=O)N[C@H]1C=C2c3cccc4[nH]cc(c34)C[C@H]2N(C)C1,61.9*,x
CCC(N)Cc1c[nH]c2ccccc12 (stereo not given),4.7,x
CN(C)[C@@H]1C(=O)C(C(N)=O)=C(O)[C@@]2(O)C(=O)C3=C(O)c4c(O)cccc4[C@@](C)(O)[C@H]3[C@H](O)[C@@H]12,50.8*,x
CC(CC(C(N)=O)(c1ccccc1)c1ccccc1)N(C)C (stereo not given),2.2,x
C[N+]1([O-])[C@@H]2CC(OC(=O)[C@H](CO)c3ccccc3)C[C@H]1[C@@H]1O[C@@H]12 (stereo not given in full),0.0,x
CN(c1ccc2[nH]ncc2c1)C1CCN(CC(O)c2ccc(Cl)cc2)CC1 (stereo not given),8.0,-12.4
c1cc2[nH]ncc2cc1N1CCNCC1,-1.3,-19.2
C[C@@H]1C[C@@H]([C@H](O)CC2CC(=O)NC(=O)C2)C(=O)[C@@H](C)C1,-4.0,x
NC1=NC(=O)C(c2ccccc2)O1 (stereo not given),5.4,x
Oc1cc(Cl)ccc1Oc1ccc(Cl)cc1Cl,44.2*,x
Oc1ccc(Cl)cc1Cc1ccccc1,-34.3,x
